Bioassay records deposited in PubChem BioAssay by National Center for Advancing Translational Sciences (NCATS).
Shown are actives, neighbours in structure and some others; about 3% of the full set was active somewhere.
KCNH2 3.1 block – KCNH2 3.1 (human) potassium channel inhibition; activity change, % (tested at about 1.8 µM); 340,000 compounds, 0.95% hits; U2OS KCNH2 3.1, thallium flux FluxOr; active compounds read low;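 active = maximum activity change below -70%; inconclusive = maximum activity change from -70% to -50%; inactive = maximum activity change above -50%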;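 also: thallium influx rate constant from kinetic fluorescence after stimulation buffer; % is scaled to controls: 0 for no effect and ±100 for the full control effect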
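Thallium flux read-out: FluxOr dye with Red40 quencher in HBSS/HEPES, 45 min at RT. Rate constants from kinetic reads were normalized to positive and negative DMSO controls. Cells: U2OS virally expressing the 3.1 isoform.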
ALOX12 inh – ALOX12 (human) lipoxygenase inhibition; P18054; purified 12hLO, xylenol orange hydroperoxide absorbance; Potency, µM (doses to about 108 µM), for inactives: at the highest dose activity change, negative = inhibition, hits mostly inhibitors; 580,000 compounds, 1.1% hits; active = well fitted inhibition curve with a large enough effect; inconclusive = small, poorly fitted or top-dose-only effect, or another doubt; inactive = no such curve, though single readings can be large or run the other way; also: potency is read from the fitted curve at half-maximal effect; % is scaled to controls: 0 for no effect and ±100 for the full control effect
Target sequence (P18054 whole entry, looked up): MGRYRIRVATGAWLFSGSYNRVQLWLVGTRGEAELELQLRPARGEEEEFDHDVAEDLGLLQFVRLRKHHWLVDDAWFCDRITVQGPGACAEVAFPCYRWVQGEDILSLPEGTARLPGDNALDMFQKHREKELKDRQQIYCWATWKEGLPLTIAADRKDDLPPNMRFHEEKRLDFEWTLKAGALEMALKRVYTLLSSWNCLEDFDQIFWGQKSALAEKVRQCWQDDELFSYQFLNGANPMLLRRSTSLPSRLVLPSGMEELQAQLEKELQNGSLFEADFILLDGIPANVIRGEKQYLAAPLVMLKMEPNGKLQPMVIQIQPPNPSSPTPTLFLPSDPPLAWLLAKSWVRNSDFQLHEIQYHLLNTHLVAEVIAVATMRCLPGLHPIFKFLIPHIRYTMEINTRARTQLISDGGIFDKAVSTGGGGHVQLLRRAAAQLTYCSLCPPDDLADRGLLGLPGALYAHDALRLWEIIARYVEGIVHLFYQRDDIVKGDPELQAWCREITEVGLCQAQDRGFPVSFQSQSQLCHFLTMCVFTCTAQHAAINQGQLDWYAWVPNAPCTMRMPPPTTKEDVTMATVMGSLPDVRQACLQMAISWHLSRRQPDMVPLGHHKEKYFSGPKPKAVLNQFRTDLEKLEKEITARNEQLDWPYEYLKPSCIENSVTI
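Purified human 12hLO at 150 nM in 25 mM Hepes, 0.01% Triton X-100, pH 7.0, preincubated 15 min at room temperature with compound. Reaction started with 40 uM arachidonic acid, 30 min at room temperature. Hydroperoxide measured by Fe-xylenol orange, 573/405 nm absorbance ratio.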
ClpP mod – qHTS Assay for Activators of ClpP. Potency, µM (titrated, usually from 57.5 µM), inactives show top-dose activity change, negative = active. AID 651965, 2013. purified B. subtilis ClpP, FRET peptide cleavage, 20 min. 340,000 compounds, 1.9% hits; active = well fitted falling curve with a large enough effect; inconclusive = small, poorly fitted or top-dose-only effect; inactive = no such curve, though single readings can be large or run the other way; also: potency is read from the fitted curve at half-maximal effect; the source files actives as falling curves though it sought activators and does not explain the sign; nearly all actives have a fitted effect of over 65% in size
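FRET quenching reversal measured ClpP activation: 10 microg/mL B. subtilis ClpP at pH 8 with the FRET-FV decapeptide, read at 430 nm after 320 nm excitation. The 20-min minus 0-min signal was scaled between DMSO/no-enzyme wells and ADEP (5.8 microM final).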
LDHA block – LDHA (human) enzyme inhibition. P00338. purified LDHA, NADH/diaphorase-resazurin fluorescence; active compounds read low. activity change, % (values are at about 110 or 230 µM). 480,000 compounds, 0.15% hits; in the data active = activity change below about -30%; inconclusive = mostly about -25% to -30%;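 also: plate controls were DMSO wells for no effect and wells without enzyme for full effect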
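Resorufin fluorescence (ex540/em590), read at 0 and 20 min after diaphorase/resazurin addition, reports the NADH left after a 5 min room-temperature reaction of 2 nM human LDH5 with 0.06 mM NADH and 0.2 mM pyruvate.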
BCR signal inh – inhibitors of chronic active B-cell receptor signaling; 340,000 compounds, 0.05% hits; Potency, µM (doses to about 46.1 µM), without a hit: at the top dose activity change, negative = inhibition, actives largely listed as inhibitors; ABC-DLBCL IkBa-CBG/CBR reporter, luminescence ratio, 4 h; active = well fitted inhibition curve with a large enough effect in the signal ratio, with a control signal flat, not every such curve was filed as active; inconclusive = small, poorly fitted or top-dose-only effect, or effect the other way, or a change in a side signal; the % refers to the signal ratio;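 also: potency is read from the fitted curve at half-maximal effect; plate controls were basal doxycycline-induced cells for no effect and cells given 10 µM MG132 for full effect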
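TMD8 ABC-DLBCL cells carrying doxycycline-inducible green luciferase fused to IkappaBalpha plus unfused red luciferase were exposed to compounds (up to 46 uM) for 4 hrs at 37C. Activity came from the overlap-corrected green/red luminescence ratio.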
KCNH2 WT inh – blocks the wildtype human KCNH2 potassium channel | U2OS, BacMam KCNH2, thallium flux FluxOr; active compounds read low | Q12809 | 340,000 compounds, 0.37% hits | activity change, % at 1.84 µM;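 active = maximum activity change below -70%; inconclusive = maximum activity change between -70% and -50%; inactive = maximum activity change above -50%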; also: % is scaled to controls: 0 for no effect and ±100 for the full control effect
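U2OS cells transduced with wild-type KCNH2 virus are loaded with FluxOr dye for 45 min, and thallium flux is measured in kinetic reads before and after stimulation buffer. Rate constants are normalized to DMSO controls.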
Numbers without * were called inactive; ? = inconclusive; . = no result shown; [ ] = dose if it differs, or a comment.

SMILES	KCNH2 3.1 block	ALOX12 inh	ClpP mod	LDHA block	BCR signal inh	KCNH2 WT inh
CCOC(=O)c1c(NC(=O)Cn2nnc(-c3ccc(Cl)cc3)n2)sc(CC)c1C	0	0%	-21%	-2	15%	4
COc1cccc(C(=O)N2CCC3(CC2)NC(=O)N(c2cccc(F)c2)N3)c1	.	2µM*	.	.	.	.
COc1ccc(Cn2c3c(c(=O)[nH]c2=O)CN(Cc2ccccc2)CN3)cc1	.	?	.	3	.	.
FC(F)(F)c1ccc(Cl)c(N/N=C/c2ccc(OCc3ccccc3)cc2)c1	.	2.5µM*	.	-4	.	.
COc1cc(Cl)ccc1OCc1cc(C(=O)NC(C)Cc2cccnc2)no1 (stereo not given)	-12	10%	28µM*	-8	?	-15
COc1cc(CNc2cccc(C(=O)O)c2)cc(Br)c1OCC(=O)NC(C)(C)C	23	2%	25µM*	1	9%	13
CN1CCN(C(c2ccc(Cl)cc2)c2cc(Cl)c3cccnc3c2O)CC1 (stereo not given)	1	10µM*	.	1	?	-6
N#CC1(NC(=O)COC(=O)c2ncc(Cl)c(Cl)c2Cl)CCCCC1	-73*	-19%	-3%	-10	5%	-2
CN(C1CCCCCC1)S(=O)(=O)c1ccc2oc(=O)ccc2c1	.	?	.	-1	.	.
CC(C)NC(=O)/C(=C/c1ccc(-c2cccc(C(F)(F)F)c2)o1)NC(=O)c1ccccc1	.	3%	.	-3	.	.
Cc1cccc(S(=O)(=O)Nc2nc3ccccc3nc2Nc2ccc3c(c2)OCO3)c1	-5	11%	0%	-2	3%	-5
C/C(=N\NC(=O)c1ccc(CSc2cccc3cccnc23)cc1)C1CCCCC1	-30	9%	28µM*	-11	-2%	1
COc1ccc(C(=O)OCCN2C(=O)c3ccccc3C2=O)cc1OC	5	1%	-1%	-3	.	-8
COc1cccc(NC(=O)Cc2ccccc2)c1	6	-8%	0%	0	0%	11
Cc1ccc(CNC(=O)c2cc3c(=O)n4ccccc4nc3n(CC3CCCO3)c2=N)cc1 (stereo not given)	-71*	.	?	-5	17%	-24
O=C(Nc1ccccc1-c1nc2ccccc2s1)c1cc(Cl)cc(Cl)c1	.	-26%	0%	-11	.	.
Cc1ccc2c(c1)N(CC(=O)c1cn(C)c3ccccc13)C(=O)CO2	.	?	.	-2	.	.
O=C(NCc1cccnc1)N1CCN(S(=O)(=O)c2cc(Cl)ccc2Cl)CC1	.	-4%	.	-5	.	.
COc1ccc(-c2ccc(C(=O)Nc3ccc(OC)nc3)c3occc23)c(C)c1	.	-7%	35µM*	-1	.	.
Cc1ccc(-c2cc3c(=O)n(CCNC(=O)Cc4ccc(Cl)cc4)ccn3n2)cc1C	.	40µM*	.	.	.	.
N#Cc1c(SCC(=O)Nc2nc3ccccc3s2)sc2c(O)cc(=O)[nH]c12	-5	?	-1%	-3	?	-3
Cc1ccc(S(=O)(=O)N2CCC3(CC2)CC(=O)c2ccccc2O3)cc1	-15	?	.	-6	1%	2
CC(C)(C)c1ccc(O)c(NC(=O)c2n[nH]c(=O)c3ccccc23)c1	.	?	.	0	.	.
CCCNC(=O)CN1CCN(Cc2nc3ccccc3o2)CC1	.	31%	.	0	.	.
CN(C)/C=C/C(=O)c1cnc(-c2ccccc2Cl)s1	-14	8.9µM*	-1%	-19	5%	0
SMILES	KCNH2 3.1 block	ALOX12 inh	ClpP mod	LDHA block	BCR signal inh	KCNH2 WT inh
CC(C)Oc1ccc(CN2CCC(n3nccc3NC(=O)CCc3ccccc3)CC2)cc1	-106*	0%	3%	-10	0%	-32
CNC(=O)c1cccc(OCc2coc(-c3cccc(F)c3)n2)c1	.	?	.	2	.	.
Fc1ccc(C2CC(c3ccco3)n3ncnc3N2)cc1 (stereo not given)	-175*	303%	-16%	-6	-1%	-130*
O=C(Nc1cccc(OC(F)(F)F)c1)c1cc(-c2ccc[nH]2)n[nH]1	.	14µM*	.	.	.	.
Cn1c(=O)[nH]c(=O)c2c1nc(NCCO)n2Cc1cccc2ccccc12	.	24%	.	7	.	.
CC(C)CNc1nc(C(=O)Nc2nnc(C3CC3)s2)cs1	.	27%	.	0	.	.
